Only a selection was taken, and hits are over-represented in it overall.
PD-1 reverse act: activators reversing PD-1 mediated T-cell inhibition, primary screen, luminescence, primary human CD4 T cells, PD-L1 beads. CellTiter-Glo 96 h. activation, % (no concentration beside the values). 29,000 tested, under 10 active; call rule not given here;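 further: 0% = median vehicle wells and 100% = positive control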
ROS inducer: ROS inducers in U2OS cancer cells, primary screen, cell-based, H2DCF-DA fluorescence; U2OS ROS induction; hit rate 2% among 46,000; ROS induction (% of piperlongumine), % at 10 µM; in the data active means ROS induction above about 79%, passing the limit was not always enough;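 further: 0% = DMSO vehicle median and 100% = reference compound median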
NOMO-1 viab: NOMO-1 AML cell viability reduction, primary screen, STK33 inhibitor project, CellTiter-Glo luminescence; NOMO-1 AML viability, 72 h; inhibition, % (no concentration beside the values); hit rate 7.5% among 37,000; in the data active means inhibition above about 80%
Numbers without * were called inactive; ? = inconclusive; · = no result shown.

SMILES | PD-1 reverse act | ROS inducer | NOMO-1 viab
O=C(Cc1ccccc1)NCCN1CCOCC1 | · | -11 | ·
COc1ccccc1N1CCN(C2CCN(Cc3cc(OC)c(OC)c(OC)c3)CC2)CC1 | · | -9 | ·
CC(C)(C)c1ccccc1OCC(=O)NCc1ccccc1 | · | -1 | ·
COC(=O)c1cnn2c(C)c(Cc3ccccc3)c(C)nc12 | · | -3 | ·
N#CC(=C1SCCCCS1)S(=O)(=O)c1ccc(Cl)cc1 | 2 | 4 | 29
COc1c(O)cc2oc3cc(O)c(CC=C(C)C)c(O)c3c(=O)c2c1CC=C(C)C | -14 | -12 | 98*
Cc1csc2sc(-c3ccnc(SCC(=O)c4ccccc4)n3)c(C)c12 | 0 | 21 | 1
O=C(/C=C/c1ccccc1Cl)N1CCCCC1 | · | -13 | ·
COc1ccc(-c2nsc(SCC(=O)c3ccc(Cl)cc3)n2)cc1 | · | -6 | ·
COc1ccc(S(=O)(=O)Nc2cccc3c2O[C@H](CN(C)Cc2ccc(Oc4ccccc4)cc2)[C@@H](C)CN([C@H](C)CO)C3=O)cc1 | 0 | 96* | 53
C[C@@H]1CN([C@@H](C)CO)C(=O)Cc2cc(NC(=O)Nc3ccccc3)ccc2O[C@@H]1CN(C)Cc1ccc(C(=O)Nc2ccccc2N)cc1 | -4 | 28 | 124*
C[C@@H]1CN([C@H](C)CO)C(=O)c2cccc(NC(=O)Nc3ccccc3)c2O[C@@H]1CN(C)Cc1ccc(Cl)c(Cl)c1 | -4 | 15 | ?
S=c1[nH]nc(C2CCCCC2)n1/N=C\c1ccncc1 | · | 52 | ·
NC(=O)CSc1nc2ccccc2[nH]1 | · | · | 16
Cc1cc(C)cc(Sc2ccc3nnc(-c4ccccc4)n3n2)c1 | -5 | 35 | 122*
C[C@H](CO)N1C[C@H](C)[C@@H](CN(C)Cc2ccc(-c3ccccc3)cc2)Oc2ccc(NC(=O)Cc3cn(C)c4ccccc34)cc2C1=O | -4 | 199* | 59
CCn1c(C)c(CCC(=O)NCCCc2ccccc2)c(=O)n2nc(-c3ccccc3OC)cc12 | · | 21 | ·
Clc1ccc(Sc2c(-c3ccccc3)nc3ncccn23)cc1 | · | 6 | ·
CCOC(=O)c1c(C)n(-c2cccc(C)c2)c2ccc(O)cc12 | -6 | -4 | ?
CCOc1cc(/C=C2/SC(=N)N(c3nccs3)C2=O)ccc1OCCN1CCOCC1 | -49 | 96* | 112*
COc1ccc(NC(=O)Nc2ccc3c(c2)C(=O)OC3)cc1 | · | 1 | ·
CCC1CCCCN1S(=O)(=O)c1ccc(Cl)cc1 (centres undefined) | · | -11 | ·
O=S(=O)(CCSc1ccccc1)c1ccccc1 | 0 | -3 | 17
C[C@H]1CN([C@@H](C)CO)C(=O)Cc2cc(NC(=O)Nc3ccc4c(c3)OCO4)ccc2O[C@H]1CN(C)S(=O)(=O)c1ccccc1 | · | 27 | 128*
Cn1ncc(Br)c1-c1nc2ccccc2[nH]1 | -1 | -8 | 4
SMILES | PD-1 reverse act | ROS inducer | NOMO-1 viab
COc1ccc(C2C3=C(CC(C)(C)CC3=O)Nc3[nH]c(=O)[nH]c(=O)c32)cc1 (centres undefined) | · | 8 | ·
N#CCCN(/N=C/c1ccccc1)C1=NS(=O)(=O)c2ccccc21 | -3 | 128* | 16
COc1ccc(S(=O)(=O)N(C)C[C@@H]2Oc3ccc(NC(=O)Nc4ccc5c(c4)OCO5)cc3CC(=O)N([C@@H](C)CO)C[C@@H]2C)cc1 | · | 6 | 65
COc1ccc(C(NC(=O)c2ccccc2)c2ccc3cccnc3c2O)c(OC)c1 (centres undefined) | -9 | 53 | 109*
Cc1ccc(Nc2nc(-c3ccc(S(=O)(=O)N4CCCC4)cc3)cs2)cc1 | · | 6 | ·
COc1ccc(S(=O)(=O)Nc2cccc3c2O[C@H](CN(C)Cc2ccc(C(=O)Nc4ccccc4N)cc2)[C@@H](C)CN([C@@H](C)CO)C3=O)cc1 | -2 | 20 | 129*
COC(=O)c1c(-c2ccc(OC)c(OC)c2)csc1NC(=O)C1CC1c1ccccc1 (centres undefined) | · | 15 | ·
COc1ccc(CN2C(=O)C(O)(CC(=O)c3ccco3)c3ccccc32)cc1OC (centres undefined) | · | · | 118*
CC(C)NC(=O)Nc1ccc2c(c1)CC(=O)N([C@@H](C)CO)C[C@H](C)[C@@H](CN(C)Cc1ccc(C(=O)Nc3ccccc3N)cc1)O2 | -1 | -3 | 24
C=CCOc1cc(C)nc(N2CCOCC2)n1 | · | -9 | ·
CCC(Cc1ccccc1)NC(=O)c1c[nH]c2ccc(S(=O)(=O)N3CCC(C)CC3)cc2c1=O (centres undefined) | · | 6 | ·
CCOC(=O)COc1ccc(-c2nc3c([nH]2)c(=O)n(C)c(=O)n3C)cc1OC | 2 | -1 | 149*
Cc1cc(C)cc(NC(=O)Cc2cccs2)c1 | · | -8 | ·
C[C@H]1CN([C@@H](C)CO)C(=O)c2cc(NS(=O)(=O)c3ccc(F)cc3)ccc2O[C@H]1CN(C)Cc1ccc(Oc2ccccc2)cc1 | 0 | -5 | 11
COc1ccc(CC(=O)N(CC#N)CC#N)cc1OC | 0 | 14 | 24
O=C(Nc1ccc([N+](=O)[O-])cc1Cl)c1cc(Cl)ccc1O | · | -8 | 120*
C[C@@H]1CN([C@@H](C)CO)C(=O)c2cccc(NS(=O)(=O)c3ccccc3)c2O[C@@H]1CN(C)Cc1ccc(C(=O)Nc2ccccc2N)cc1 | 0 | 36 | 129*
CCc1ccccc1NC(=O)C(C)n1nc([N+](=O)[O-])c(Br)c1C (centres undefined) | -3 | 111* | 40
CN(C)S(=O)(=O)Nc1cccc(N)c1 | · | -2 | ·
CCNc1nc(F)cc(=O)[nH]1 | -1 | -2 | -20
CCOc1ccccc1Oc1c(C)oc2cc(O)ccc2c1=O | · | 1 | ·
C[C@H](CO)N1C[C@H](C)[C@H](CN(C)Cc2ccc(C(=O)O)cc2)Oc2c(NS(=O)(=O)c3cccs3)cccc2C1=O | 2 | -9 | 10
C[C@@H]1CN([C@@H](C)CO)C(=O)c2cc(NC(=O)Nc3ccc4c(c3)OCO4)ccc2O[C@@H]1CN(C)Cc1ccc2c(c1)OCO2 | 2 | 2 | 28
Cc1cc(C)c(C#N)c(Sc2ncnc3c2nnn3Cc2ccccc2)n1 | -7 | 74 | 116*
C[C@H](CO)N1C[C@H](C)[C@H](CN(C)C(=O)Nc2ccc(F)cc2)Oc2ccc(NS(=O)(=O)c3ccc(Cl)cc3)cc2CC1=O | 0 | 89* | 29
C[C@H](CO)N1C[C@H](C)[C@H](CN(C)Cc2ccc(C(=O)Nc3ccccc3N)cc2)Oc2ccc(NS(=O)(=O)c3ccc(F)cc3)cc2C1=O | -2 | 11 | 109*
Cc1ccc2oc(-c3cc(NC(=O)c4ncn[nH]4)ccc3O)nc2c1 | 0 | 147* | 34
CCC(C(=O)NCC1CCCO1)c1ccccc1 (centres undefined) | · | -6 | ·
